Test results from PubChem BioAssay.
The source made the active and inactive calls.

Assays:
[1] = compounds binding Alexa647 anti-His antibody – biochemical, small-molecule microarray, 635 nm fluorescence, artefact control for SMM control protein annotation, primary screen (AID 1128); settings: higher = more signal;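 further: score merges feature fluorescence with signal-to-noise for each printed compound spot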
[2] = test system: Human papillomavirus type 1a E7 protein (residues 1-88); test: HPV1a E7 small-molecule binders, primary screen, biochemical, small-molecule microarray, residues 1-88, 635 nm (AID 1129); settings: small-molecule microarray binding, fluorescence 635 nm; higher = more signal
[3] = target: Focal adhesion kinase 1 (Homo sapiens) (UniProt Q05397); test: PTK2 protein binding on printed compound slides – biochemical, small-molecule microarray, 635/667 nm fluorescence, BSA, DTT, primary screen (AID 1130); settings: 635 nm fluorescence, higher = more signal;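 further: composite of spot emission at 667 nm and signal to noise over triplicate slides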
Sequence of Focal adhesion kinase 1 (Homo sapiens) (Q05397 whole entry, looked up): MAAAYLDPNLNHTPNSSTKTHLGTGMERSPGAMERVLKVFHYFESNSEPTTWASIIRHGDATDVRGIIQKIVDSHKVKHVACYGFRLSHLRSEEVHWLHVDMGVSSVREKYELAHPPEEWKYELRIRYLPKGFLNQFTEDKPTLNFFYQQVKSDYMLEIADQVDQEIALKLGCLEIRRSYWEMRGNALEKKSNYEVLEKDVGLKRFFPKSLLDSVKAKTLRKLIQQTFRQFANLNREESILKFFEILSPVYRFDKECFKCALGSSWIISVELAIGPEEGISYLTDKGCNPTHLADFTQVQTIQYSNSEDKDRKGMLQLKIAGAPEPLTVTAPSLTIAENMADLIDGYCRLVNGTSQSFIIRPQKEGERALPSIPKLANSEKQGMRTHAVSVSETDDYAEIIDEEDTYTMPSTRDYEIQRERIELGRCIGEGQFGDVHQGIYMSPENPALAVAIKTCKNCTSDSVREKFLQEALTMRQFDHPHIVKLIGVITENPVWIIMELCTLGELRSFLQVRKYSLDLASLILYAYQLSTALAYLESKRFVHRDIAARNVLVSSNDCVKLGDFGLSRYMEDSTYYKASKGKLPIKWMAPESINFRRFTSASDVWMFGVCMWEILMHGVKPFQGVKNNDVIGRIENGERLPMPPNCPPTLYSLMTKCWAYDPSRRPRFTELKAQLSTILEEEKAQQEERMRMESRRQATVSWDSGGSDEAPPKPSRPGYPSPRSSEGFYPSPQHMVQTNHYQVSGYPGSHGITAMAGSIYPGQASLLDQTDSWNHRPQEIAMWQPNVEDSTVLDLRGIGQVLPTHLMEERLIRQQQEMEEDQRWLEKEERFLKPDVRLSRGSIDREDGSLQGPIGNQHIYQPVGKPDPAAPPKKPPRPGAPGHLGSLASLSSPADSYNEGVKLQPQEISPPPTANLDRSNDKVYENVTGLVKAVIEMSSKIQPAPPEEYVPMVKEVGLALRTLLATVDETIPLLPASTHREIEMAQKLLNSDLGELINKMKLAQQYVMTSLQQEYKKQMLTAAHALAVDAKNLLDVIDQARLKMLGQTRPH

[4] = test system: Fibrinogen (Alexa647-labelled); test: Alexa647-fibrinogen binding to printed small molecules – biochemical, small-molecule microarray, 635/667 nm fluorescence, artefact control for SMM control-protein annotation, profiling panel (AID 1131); settings: fibrinogen-A647 binding fluorescence, higher = more signal;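 further: z-score merges 667 nm fluorescence with per-spot signal-to-noise over triplicate slides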
[5] = target: Follistatin (Homo sapiens) (UniProt P19883); test: FST protein binding to printed compounds – biochemical, small-molecule microarray, 635/667 nm fluorescence, primary screen (AID 1132); settings: 635 nm fluorescence, higher = more signal
Sequence of Follistatin (Homo sapiens) (P19883 whole entry, looked up): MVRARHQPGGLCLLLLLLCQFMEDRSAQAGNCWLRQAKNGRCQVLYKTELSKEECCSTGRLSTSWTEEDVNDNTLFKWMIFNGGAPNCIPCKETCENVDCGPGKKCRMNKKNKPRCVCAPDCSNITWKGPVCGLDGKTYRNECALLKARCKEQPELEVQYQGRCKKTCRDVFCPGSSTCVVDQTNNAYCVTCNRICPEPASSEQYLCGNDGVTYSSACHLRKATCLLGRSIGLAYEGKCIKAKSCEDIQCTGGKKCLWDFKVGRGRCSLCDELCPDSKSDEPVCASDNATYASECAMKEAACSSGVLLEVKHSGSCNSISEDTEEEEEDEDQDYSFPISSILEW

[6] = target: Fibroblast growth factor 2 (Homo sapiens) (UniProt P09038); test: basic fibroblast growth factor binding to printed compounds – biochemical, small-molecule microarray, 635/667 nm fluorescence, primary screen (AID 1133); settings: FGF2, fluorescence 635/667, higher = more signal
Sequence of Fibroblast growth factor 2 (Homo sapiens) (P09038 whole entry, looked up): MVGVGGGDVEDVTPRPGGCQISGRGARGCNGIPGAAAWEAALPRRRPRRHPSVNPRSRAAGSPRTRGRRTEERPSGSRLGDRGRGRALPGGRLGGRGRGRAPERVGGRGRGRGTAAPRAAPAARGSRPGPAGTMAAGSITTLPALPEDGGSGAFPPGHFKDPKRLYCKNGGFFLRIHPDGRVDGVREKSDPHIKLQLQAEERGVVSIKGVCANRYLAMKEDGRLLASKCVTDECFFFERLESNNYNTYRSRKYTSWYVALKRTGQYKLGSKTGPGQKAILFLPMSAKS

[7] = JC-1 mitochondrial potential readout, lung cancer cells – cell-based, A549, JC-1 fluorescence, basal, 24 h, 100 nL, profiling panel (AID 1138); settings: higher = more signal;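 further: A549 lung adenocarcinoma cells under basal conditions with no added stimulus; test concentration not given here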
[8] = test system: Lefty1; test: Lefty1 protein binding to printed compounds – biochemical, small-molecule microarray, 635/667 nm fluorescence, primary screen (AID 1139); settings: fluorescence 635/667, higher = more signal
[9] = test system: wheat germ agglutinin (Triticum aestivum), Alexa647-labelled; test: Alexa647-WGA lectin binding to printed small molecules – biochemical, small-molecule microarray, 635/667 nm fluorescence, artefact control for SMM control-protein annotation, profiling panel (AID 1140); settings: WGA-A647 binding, 635 nm fluorescence, higher = more signal;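 further: score merges 667 nm feature emission with signal to noise over triplicate slides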
[10] = target: Luciferin 4-monooxygenase (Photinus pyralis) (UniProt P08659); test: inhibition of purified Photinus pyralis luciferase – biochemical, luminescence, purified enzyme, 2006 set, primary screen (AID 1141); settings: purified firefly luciferase, SteadyGlo luminescence, 30 min; higher = more signal, called active from +8 up or from −8 down;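 further: cell-free assay with purified firefly luciferase at 100 ng per well in PBS; test concentration not given here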
Sequence of Luciferin 4-monooxygenase (Photinus pyralis) (P08659 whole entry, looked up): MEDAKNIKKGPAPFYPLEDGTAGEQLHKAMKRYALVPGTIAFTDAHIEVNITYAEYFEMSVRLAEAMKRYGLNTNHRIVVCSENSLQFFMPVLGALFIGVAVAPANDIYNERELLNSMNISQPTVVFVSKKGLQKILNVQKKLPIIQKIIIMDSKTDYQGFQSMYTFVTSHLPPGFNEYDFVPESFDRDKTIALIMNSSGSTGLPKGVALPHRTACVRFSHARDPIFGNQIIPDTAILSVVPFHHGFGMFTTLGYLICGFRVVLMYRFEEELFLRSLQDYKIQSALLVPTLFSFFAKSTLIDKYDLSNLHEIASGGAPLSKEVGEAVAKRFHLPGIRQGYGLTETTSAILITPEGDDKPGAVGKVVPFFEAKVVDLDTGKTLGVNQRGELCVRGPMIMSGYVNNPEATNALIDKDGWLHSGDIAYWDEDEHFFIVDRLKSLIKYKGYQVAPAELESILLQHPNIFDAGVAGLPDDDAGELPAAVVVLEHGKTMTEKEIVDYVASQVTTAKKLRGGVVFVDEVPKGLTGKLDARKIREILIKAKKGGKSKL

Row | SMILES | composite z-score [1] | composite z-score [2] | composite z-score [3] | composite z-score [4] | composite z-score [5] | composite z-score [6] | z-score [7] | composite z-score [8] | composite z-score [9] | z-score [10]
1 | C=CCNC(=O)[C@@H]1[C@H]2C(=O)O[C@H](c3ccccc3)[C@H](c3ccccc3)N2[C@H](c2ccc(O)cc2)[C@@]12C(=O)N(C(=O)OCCOC)c1ccc(C#CCCO)cc12 | 1.45 | 0.779 | 0.863 | 0.389 | 1.19 | 1.25 | 0.703 | 0.531 | 0.862 | -0.52 (inactive)
2 | C[C@]1(C(=O)O)c2ccccc2C(=O)N(Cc2ccc(OC(F)(F)F)cc2)[C@H]1c1ccc(CO)cc1 | 1.1 | 0.409 | 0.609 | 0.0748 | -0.156 | -0.381 | 0.447 | -0.685 | 0.596 | 0.0795 (inactive)
3 | COc1cc(NN2C(C(O)C3CCCCC3)C=CC3C(=O)N(C)C(=O)C32)cc(OC)c1OC (stereo not given) | 0.901 | 1.23 | 1.97 | 1 | 0.954 | -0.0452 | 1.75 | -0.608 | 1.16 | -0.527 (inactive)
4 | COCCOC(=O)N1C(=O)[C@@]2(c3cc(C#CCNC(N)=O)ccc31)[C@H](c1ccc(OCCO)cc1)N1[C@H](c3ccccc3)[C@H](c3ccccc3)OC(=O)[C@H]1[C@@H]2C(N)=O | 1.11 | 1.14 | 0.31 | 0.663 | 0.926 | 0.258 | -0.405 | 0.43 | 0.673 | -1.83 (inactive)
5 | O=C(O)[C@H]1C[C@H]2C(=O)N[C@@H](Cc3ccccc3)C(=O)N2[C@H]1c1cccc(OCCO)c1 | 1.7 | -0.0006 | -0.167 | 0.472 | 1.43 | 1.44 | 0.706 | 1.33 | 0.568 | -0.832 (inactive)
6 | COC(=O)[C@@]1(Cc2ccccc2)[C@H]2c3cc(C(=O)N(C)C)n(CCn4cc([N+](=O)[O-])nc4C)c3C[C@H]2CN1C(=O)c1ccccc1 | 0.735 | 0.858 | 1.39 | 0.989 | 0.387 | -0.163 | -0.22 | 0.216 | 1.1 | -0.0637 (inactive)
7 | CC(C)(C)OC(=O)CC[C@]1(C(=O)N2CCCCC2)COC(c2ccc(OCCCO)cc2)=N1 | 2.11 | 1.23 | 0.857 | 1 | 0.778 | -0.0857 | -0.29 | 0.197 | 1.12 | -0.3 (inactive)
8 | O=C1C[C@@](C(=O)NCc2ccccc2)(c2ccc([N+](=O)[O-])cc2)[C@@H](c2ccc(CO)cc2I)N1CC12CC3CC(CC(C3)C1)C2 | 0.579 | 0.976 | 0.121 | 0.846 | 1.41 | 1.54 | -1.36 | 1.52 | 1.07 | 1.34 (inactive)
9 | C=CCC(OC(C)=O)[C@@H]1[C@@H](N(Cc2cccc3ccccc23)C(=O)Cc2ccc(F)cc2)c2cc(OCCCO)ccc2N1C(=O)c1ccc(-c2ccccc2)cc1 (stereo not given in full) | -0.517 | -0.0075 | 0.365 | 0.674 | -0.0679 | 0.292 | 0.577 | -0.62 | 0.507 | -0.403 (inactive)
10 | O=C(CS)NCCCCCCNC(=O)[C@@H]1C[C@@H]2C(=O)NCC(=O)N2[C@@H]1c1ccc(O)cc1 | 2.52 | -0.41 | 0.0509 | -0.975 | 0.526 | 1.18 | 0.601 | -0.628 | -0.498 | -1.38 (inactive)
11 | C[C@@H]1ON(c2ccc(I)cc2)[C@H](c2ccc(OC(=O)OC(C)(C)C)cc2)[C@H]1C(=O)N1C(=O)OC[C@H]1Cc1ccccc1 | 0.955 | 1.13 | -0.0457 | 0.966 | 0.61 | 0.255 | 0.386 | 0.445 | 0.348 | -0.695 (inactive)
12 | CCOC(=O)C[C@H]1[C@H](OC(=O)c2ccc(-c3ccccc3)cc2)[C@@H](NC(=O)CC(C)C)c2cc(OCCCO)ccc2N1C(=O)c1ccccc1 | 0.281 | 0.453 | 0.513 | 0.252 | 0.249 | 0.376 | 1.23 | 0.369 | 0.0794 | -0.228 (inactive)
13 | [N-]=[N+]=NCc1ccccc1[C@H]1OC(c2ccc(OCCCO)cc2)=N[C@@]1(Cc1ccccc1)C(=O)NCCN1CCOCC1 | 2.04 | 1.26 | 0.514 | 0.915 | 1.33 | 1.63 | 1.87 | 0.332 | 0.531 | -3.29 (inactive)
14 | COc1cc(NN2C(C(O)c3ccccc3)C=CC3C(=O)N(C)C(=O)C32)cc(OC)c1OC (stereo not given) | 0.981 | 1.19 | 0.681 | 0.959 | 0.756 | 0.216 | -0.109 | 0.229 | 1.23 | -1.69 (inactive)
15 | CCOC(=O)C=Cc1ccccc1O | 0.712 | 0.923 | -0.0156 | 0.881 | 0.79 | 0.292 | -1.47 | 0.175 | 0.404 | -0.532 (inactive)
16 | CCOC(=O)C1=C[C@@H](C(C)(C)C)N(S(=O)(=O)c2ccc(C)cc2)[C@H]1c1cccc(Cl)c1 | 1.07 | 1.22 | 2.77 | 0.862 | 0.677 | 0.556 | 2.42 | 1.26 | 1.01 | 1.24 (inactive)
17 | CCOC(=O)C[C@H]1[C@H](OC(=O)c2cc3ccccc3oc2=O)[C@@H](NC(=O)c2ccc3ccccc3c2)c2cc(OCCCO)ccc2N1C(=O)Cc1ccc(OC)cc1 | -0.017 | 0.743 | 0.307 | 0.932 | 0.911 | 0.518 | -0.167 | 0.631 | 0.664 | 0.842 (inactive)

Row | SMILES | composite z-score [1] | composite z-score [2] | composite z-score [3] | composite z-score [4] | composite z-score [5] | composite z-score [6] | z-score [7] | composite z-score [8] | composite z-score [9] | z-score [10]
18 | CCCCCCCCCCC(O)C1C=CC2C(=O)N(C)C(=O)C2N1Nc1cc(OC)c(OC)c(OC)c1 (stereo not given) | 0.255 | 0.242 | 0.55 | -0.203 | -0.763 | -1.44 | 1.06 | -0.946 | 0.458 | -0.819 (inactive)
19 | COc1ccc([Si](C)(C)[C@H]2[C@H](CCO)O[C@@]3(C(=O)N(Cc4ccccc4)c4ccc(N5CCOC5=O)cc43)[C@@H]2C)cc1 | 0.783 | 0.981 | 0.0096 | 0.773 | 0.701 | 1.11 | 0.571 | 0.385 | 0.986 | 0.446 (inactive)
20 | C=C[C@H](C)[C@H](OC(=O)Nc1ccc(OC)cc1)c1ccc(OCCO)cc1 | -0.489 | -0.653 | 0.0457 | -0.909 | -0.617 | -0.0943 | 0.927 | -0.431 | -0.647 | -6.74 (inactive)
21 | O=C1O[C@H](c2ccccc2)[C@H](c2ccccc2)N2[C@H]1[C@@H](C(=O)Nc1nc3ccccc3s1)[C@]1(C(=O)Nc3ccc(C#CC4=CCCCC4)cc31)[C@H]2c1ccc(O)cc1 | 0.41 | 1.18 | -0.145 | 0.921 | 1.12 | 0.355 | -1.83 | 0.844 | 0.191 | 0.128 (inactive)
22 | Cc1ccc(N2C(=O)c3ccccc3[C@](C)(C(=O)NCc3ccccc3)[C@@H]2c2ccc(CO)cc2)nc1 | 2.31 | -0.27 | 0.771 | -0.887 | 1.31 | 0.464 | -0.425 | -0.0828 | 0.0023 | -1.1 (inactive)
23 | CCCNC(=O)[C@@]1(Sc2ccc(C)cc2)CC(=O)N(C2CCCCC2)[C@@H]1c1ccc(CO)cc1I | 1.53 | 1.2 | 0.996 | 0.146 | -0.182 | 0.128 | 1.04 | -0.351 | 0.73 | -0.0779 (inactive)
24 | CC(=O)NCCCC[C@@H]1NC(=O)[C@H]2C[C@@H](C(=O)NCCCCCNC(=O)CS)[C@@H](c3cccc(OCCO)c3)N2C1=O | 2.85 | 0.616 | 0.598 | 0.108 | 1.33 | 1.6 | 0.0396 | 0.157 | 0.29 | -1.36 (inactive)
25 | Cc1ccc(S[C@]2(C(=O)NCC(C)C)CC(=O)N(C3Cc4ccccc4C3)[C@@H]2c2ccc(CO)cc2I)cc1 | -0.258 | 0.27 | -0.199 | -1.13 | -0.615 | -1.02 | -0.244 | -1.38 | -0.463 | -0.063 (inactive)
26 | [N-]=[N+]=NCc1ccccc1[C@@H]1OC(c2ccc(OCCCO)cc2)=N[C@]1(Cc1ccccc1)C(=O)NCCN1CCOCC1 | 1.16 | 1.18 | 0.533 | 0.514 | 1.31 | 0.41 | 2.27 | -0.0059 | 0.721 | -1.94 (inactive)
27 | C=C(CCCC)C(=O)CC[C@H](OC(C)=O)c1ccc(OCCO)cc1 | 1.45 | -0.957 | 0.0145 | 0.431 | -0.243 | -0.271 | 0.208 | 0.108 | 0.359 | -0.66 (inactive)
28 | CC1CC/C=C\[C@H]2OC34C=CCN(CCN5CCOCC5)C(=O)[C@H]3N(C(C)CO)C(=O)[C@@H]4C2C(=O)O1 (stereo not given in full) | -0.172 | -1.04 | -0.421 | -1.99 | 0.446 | -0.439 | 0.224 | 0.582 | -0.928 | -1.39 (inactive)
29 | CC(C)C(=C=CC[C@@H](O)c1cccc(OCCO)c1)C[C@@H](O)c1ccccn1 | 1.39 | -0.0234 | 0.0046 | -1.15 | 0.484 | -0.0241 | 0.386 | 0.402 | 0.782 | 0.179 (inactive)
30 | CCN(CC)c1ccc(N2CC=CC34O[C@@H]5C=CCCOC(=O)C5[C@H]3C(=O)N(CCO)[C@@H]4C2=O)cc1 (stereo not given in full) | -0.827 | -1.74 | -0.491 | -1.21 | -0.722 | -1.01 | 0.108 | -1 | -0.553 | -0.643 (inactive)
31 | C=CCOC(=O)[C@H]1[C@@H]2C(=O)O[C@@H](c3ccccc3)[C@@H](c3ccccc3)N2[C@@H](c2ccc(OCCOC(=O)[C@H]3C[C@H]4C(=O)N[C@@H](CCCCNC(C)=O)C(=O)N4[C@H]3c3cccc(OCCO)c3)cc2)[C@]12C(=O)Nc1ccc(I)cc12 | 1.3 | 1.15 | 0.439 | 0.808 | 1.3 | 1.68 | -1.46 | 1.55 | 0.0811 | -0.33 (inactive)
32 | COC(=O)[C@@]1(Cc2ccc(F)cc2)[C@H]2c3cc(C(=O)N4CCCC4)n(C)c3C[C@H]2CN1C(=O)c1ccccc1 | 2.46 | 1.23 | 0.746 | 0.422 | 0.253 | -0.325 | 0.312 | -0.983 | 0.0993 | 0.745 (inactive)
33 | CCOC(=O)C1=CC[C@@H](c2ccccc2)N(S(=O)(=O)c2ccc(C)cc2)[C@H]1C=Cc1ccccc1 | 0.906 | 0.943 | 0.289 | -0.181 | -0.28 | -0.463 | 2.17 | -0.584 | 0.152 | 1.45 (inactive)
